The source of these data is PubChem BioAssay (Tox21).

Records with an inconclusive call do not appear. Values without a mark were called inactive. Calls of active or inactive are those of the source. Unless noted, calls follow the shape of the dose curve; as a rule, active = well fitted curve in the direction sought with a large enough effect in the repeat runs; inconclusive = weak or mixed curves; inactive = no such curve, though single readings can be large; an effect the other way counts as inactive or inconclusive.

Assay [1] is described as follows: qHTS assay to identify aromatase inhibitors - cell viability counter screen (AID 743084).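 Also: cells stimulated with testosterone during compound exposure; nearly all actives have a fitted effect of over 55% in size.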 In general terms: Quantitative high-throughput screening tests each substance at several concentrations.
The target in assay [2] is Aryl hydrocarbon receptor (Homo sapiens) (UniProt P35869). Put plainly: qHTS assay to identify small molecule that activate the aryl hydrocarbon receptor (AhR) signaling pathway (AID 743085). Also: nearly all actives have a fitted effect of over 15% in size. Also: potency is read from the fitted curve at half-maximal effect.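 As to activation: HG2L7.5c1 human HepG2 liver cells with stably integrated DRE-driven firefly reporter; series mostly up to about 70 µM.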 In outline: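 Luminescence (ONE-Glo) from a dioxin-responsive-element luciferase reporter in HG2L7.5c1 HepG2 cells after 24 hr compound exposure at 37C; viability measured by CellTiter-Fluor fluorescence beforehand.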
Chain of Aryl hydrocarbon receptor (Homo sapiens) (P35869 whole entry, looked up): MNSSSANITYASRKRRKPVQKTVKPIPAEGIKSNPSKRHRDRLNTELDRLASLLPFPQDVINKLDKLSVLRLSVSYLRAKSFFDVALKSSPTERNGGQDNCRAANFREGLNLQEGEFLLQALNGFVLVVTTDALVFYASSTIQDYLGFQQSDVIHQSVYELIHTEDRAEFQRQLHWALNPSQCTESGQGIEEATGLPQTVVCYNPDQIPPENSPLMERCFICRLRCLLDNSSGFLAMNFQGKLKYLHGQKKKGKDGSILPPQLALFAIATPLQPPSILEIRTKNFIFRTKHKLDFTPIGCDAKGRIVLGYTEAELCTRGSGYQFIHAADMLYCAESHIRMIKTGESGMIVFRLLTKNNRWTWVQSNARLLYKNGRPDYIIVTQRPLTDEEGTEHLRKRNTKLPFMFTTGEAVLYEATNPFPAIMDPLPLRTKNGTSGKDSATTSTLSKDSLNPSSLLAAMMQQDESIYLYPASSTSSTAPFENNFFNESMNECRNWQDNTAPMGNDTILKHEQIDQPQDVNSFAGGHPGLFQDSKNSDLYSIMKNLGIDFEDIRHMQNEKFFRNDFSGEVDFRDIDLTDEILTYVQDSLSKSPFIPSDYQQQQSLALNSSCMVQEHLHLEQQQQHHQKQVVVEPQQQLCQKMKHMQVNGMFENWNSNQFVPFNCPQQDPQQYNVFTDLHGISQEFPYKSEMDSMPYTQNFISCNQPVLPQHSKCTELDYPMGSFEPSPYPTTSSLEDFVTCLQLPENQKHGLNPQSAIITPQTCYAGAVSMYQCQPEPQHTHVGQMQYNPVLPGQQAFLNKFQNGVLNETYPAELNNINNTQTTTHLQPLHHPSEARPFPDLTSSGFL

Assay [3] is described as follows: qHTS assay to identify small molecule that activate the aryl hydrocarbon receptor (AhR) signaling pathway - cell viability counter screen (AID 743086).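 Also: HepG2 liver cells carrying the AhR DRE luciferase reporter; series mostly up to about 70 µM; nearly all actives have a fitted effect of over 45% in size.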 In outline: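 HepG2-AhR-luc (HG2L7.5c1) cells, 4000/well, were preincubated 5 h at 37C, exposed to compound in qHTS format for 24 hr at 37C, then given CellTiter-Fluor for 30 min; viability was read as fluorescence in the reporter wells.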

Assay [4] concerns the target Peroxisome proliferator-activated receptor gamma (Homo sapiens) (UniProt P37231). Put plainly: qHTS assay to identify small molecule agonists of the peroxisome proliferator-activated receptor gamma (PPARg) signaling pathway (AID 743094; active = well fitted activation curve with a large enough effect in the signal ratio in the repeat runs, not every such curve was filed as active; the % refers to the signal ratio). In a few lines:
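Beta-lactamase FRET fluorescence was the read-out after a 1 h room-temperature substrate step, following 17 h compound treatment at 37C of HEK293H cells expressing a UAS-driven bla reporter responsive to PPARg.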

For assay [5] the target is unchanged. The assay can be described thus: qHTS assay to identify small molecule antagonists of the peroxisome proliferator-activated receptor gamma (PPARg) signaling pathway (AID 743191; calls by dose curve; also: series mostly up to about 63 µM; nearly all actives have a fitted effect of over 30% in size). In a few lines: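 GeneBLAzer PPARg UAS-bla HEK293H cells carrying a UAS-driven beta-lactamase reporter were plated at 3000 cells/well, preincubated 5 h at 37C, then given compound for 17 h at 37C; LiveBLAzer B/G FRET substrate was read after 1 h at room temperature.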

Assay [6] can be described thus: qHTS assay to identify small molecule antagonists of the peroxisome proliferator-activated receptor gamma (PPARg) signaling pathway - cell viability counter screen (AID 743194). Also: nearly all actives have a fitted effect of over 55% in size. In outline:
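PPARg-UAS-bla HEK293H cells were plated, rested 5 h at 37 C, then treated with compounds plus rosiglitazone (50 nM final) for 17 h at 37 C; viability was then read by CellTiter-Glo luminescence after 30 min at room temperature.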

Assay [7] is described as follows: qHTS assay for small molecule agonists of the antioxidant response element (ARE) signaling pathway (AID 743202; active = well fitted activation curve with a large enough effect in the signal ratio in the repeat runs, not every such curve was filed as active; the % refers to the signal ratio). In outline: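 Read-out: LiveBLAzer B/G FRET substrate fluorescence after 2 h at room temperature, following 16 h compound treatment at 37 C of HepG2 cells carrying an ARE-driven beta-lactamase reporter.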
A short description of assay [8]: qHTS assay for small molecule agonists of the antioxidant response element (ARE) signaling pathway - cell viability counter screen (AID 743203; calls by dose curve; also: nearly all actives have a fitted effect of over 55% in size). In a few lines:
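HepG2 cells carrying ARE-driven beta-lactamase; 2,000 cells/well; 5 hrs plating; compound pinned from DMSO; 16 hrs 37C/5% CO2; CellTiter-Glo added; 30 min RT; luminescence.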

Assay [9] is described as follows: qHTS assay for small molecule activators of the heat shock response signaling pathway - cell viability counter screen (AID 743209). Also: nearly all actives have a fitted effect of over 50% in size. In outline: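 Luminescence from CellTiter-Glo, added after the beta-lactamase FRET read, gave the viability signal. Cells were HSE-bla HeLa treated with DMSO-dissolved compounds for 5 h at 37 C following overnight plating.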
Assay [10] can be described thus: qHTS assay for small molecule activators of the heat shock response signaling pathway (AID 743210; active = well fitted activation curve with a large enough effect in the signal ratio in the repeat runs, with a control signal flat, not every such curve was filed as active; the % refers to the signal ratio; also: series mostly up to about 63 µM). In outline:
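HSE-bla HeLa cells (beta-lactamase reporter under heat shock response elements) were exposed to compounds for 5 h at 37 C, then loaded with LiveBLAzer B/G FRET substrate for 2.5 h at room temperature before fluorescence reading.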

The nature of assay [11]: qHTS assay to identify small molecule agonists of the peroxisome proliferator-activated receptor delta (PPARd) signaling pathway - cell viability counter screen (AID 743211). Also: nearly all actives have a fitted effect of over 55% in size. In outline: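 Viability was measured as CellTiter-Glo luminescence (30 min, room temperature) in the same wells as the beta-lactamase readout. GeneBLAzer PPARd UAS-bla HEK293H cells received compound after 5 h plating and were incubated 17 h at 37 C.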

Assay [12] addresses Peroxisome proliferator-activated receptor delta (Homo sapiens) (UniProt Q03181). Put plainly: qHTS assay to identify small molecule agonists of the peroxisome proliferator-activated receptor delta (PPARd) signaling pathway (AID 743212; calls by dose curve). In outline:
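GeneBLAzer PPARd UAS-bla HEK293H cells (beta-lactamase reporter under UAS control), plated and rested 5 h at 37 C, then exposed to compounds in DMSO at 37 C; LiveBLAzer B/G FRET substrate added, 2 h room temperature, fluorescence read.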

A short description of assay [13]: qHTS assay to identify small molecule antagonists of the peroxisome proliferator-activated receptor delta (PPARd) signaling pathway - cell viability counter screen (AID 743213). Also: nearly all actives have a fitted effect of over 50% in size. In a few lines:
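Same-well viability: cells pre-incubated 5 h, dosed with compound plus 300 nM L165041, kept 17 h at 37 C, FRET substrate 2 h RT, then CellTiter-Glo 30 min RT and luminescence.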

In assay [14] the target is Peroxisome proliferator-activated receptor delta (Homo sapiens) (UniProt Q03181). Put plainly: qHTS assay to identify small molecule antagonists of the peroxisome proliferator-activated receptor delta (PPARd) signaling pathway (AID 743215; active = well fitted inhibition curve with a large enough effect in the signal ratio in the repeat runs, not every such curve was filed as active; the % refers to the signal ratio;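 also: cells stimulated with agonist L165041 at 300 nM final during compound exposure; series mostly up to about 62 µM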). In outline:
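Read-out is beta-lactamase FRET fluorescence, measured 2 h after substrate addition at room temperature. Beforehand, UAS-bla HEK293H cells carrying the PPARd reporter were exposed to compounds with L165041 at 300 nM final for 17 h at 37 C.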

A short description of assay [15]: qHTS assay to identify small molecule agonists of the farnesoid-X-receptor (FXR) signaling pathway - cell viability counter screen (AID 743218). Also: nearly all actives have a fitted effect of over 45% in size. In a few lines:
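HEK 293T FXR-bla cells; 5 h pre-incubation, 16 h compound exposure at 37 C; LiveBLAzer substrate 2 h RT, then CellTiter-Glo 30 min RT, luminescence.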

The nature of assay [16]: qHTS assay to identify small molecule antagonists of the farnesoid-X-receptor (FXR) signaling pathway - cell viability counter screen (AID 743221; active = well fitted cell-killing curve with a large enough effect in the repeat runs, not every such curve was filed as active; also: nearly all actives have a fitted effect of over 50% in size). In outline: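 Cytotoxicity counter screen run in the FXR-bla reporter wells: HEK 293T cells exposed to compound with 50 uM (final) chenodeoxycholic acid for 16 h, 37 C, then viability measured by CellTiter-Glo luminescence after 30 min, room temperature.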

Assay [17] concerns the target Vitamin D3 receptor (Homo sapiens) (UniProt P11473). The assay can be described thus: qHTS assay to identify small molecule agonists of the vitamin D receptor (VDR) signaling pathway (AID 743222; calls by dose curve). In a few lines: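 VDR-bla cells, 2,000/well; 4 h preincubation 37C; cpd (DMSO) 16 h; LiveBLAzer B/G substrate 2 h RT; fluorescence intensity read.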
Assay [18] has as its target Bile acid receptor (Homo sapiens) (UniProt Q96RI1). The assay can be described thus: qHTS assay to identify small molecule antagonists of the farnesoid-X-receptor (FXR) signaling pathway (AID 743217; active = well fitted inhibition curve with a large enough effect in the signal ratio in the repeat runs, not every such curve was filed as active; the % refers to the signal ratio). In outline: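 HEK 293T FXR-UAS-bla, 5000 cells/well; compound + CDCA 50 uM final; 16 h, 37 °C; B/G FRET substrate 2 h RT; fluorescence.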
The target is the same in assay [19]. The assay can be described thus: qHTS assay to identify small molecule agonists of the farnesoid-X-receptor (FXR) signaling pathway (AID 743220; active = well fitted activation curve with a large enough effect in the signal ratio in the repeat runs, not every such curve was filed as active; the % refers to the signal ratio). In outline:
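Beta-lactamase reporter under UAS control in GeneBLAzer FXR HEK 293T cells (5000/well) measured with LiveBLAzer FRET substrate after 2 h at room temperature. Compound exposure lasted 16 h at 37C.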

For assay [20], the target named is Vitamin D3 receptor (Homo sapiens) (UniProt P11473). The assay can be described thus: qHTS assay to identify small molecule antagonists of the vitamin D receptor (VDR) signaling pathway (AID 743223; active = well fitted inhibition curve with a large enough effect in the signal ratio in the repeat runs, not every such curve was filed as active; the % refers to the signal ratio). In a few lines:
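Antagonist mode: compound added to VDR-bla cells alongside agonist 1alpha,25-dihydroxyvitamin D3 (3 nM final), incubation 16 h at 37C. Read-out is LiveBLAzer FRET fluorescence, 2 h at room temperature.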

Chain of Peroxisome proliferator-activated receptor delta (Homo sapiens) (Q03181 whole entry, looked up): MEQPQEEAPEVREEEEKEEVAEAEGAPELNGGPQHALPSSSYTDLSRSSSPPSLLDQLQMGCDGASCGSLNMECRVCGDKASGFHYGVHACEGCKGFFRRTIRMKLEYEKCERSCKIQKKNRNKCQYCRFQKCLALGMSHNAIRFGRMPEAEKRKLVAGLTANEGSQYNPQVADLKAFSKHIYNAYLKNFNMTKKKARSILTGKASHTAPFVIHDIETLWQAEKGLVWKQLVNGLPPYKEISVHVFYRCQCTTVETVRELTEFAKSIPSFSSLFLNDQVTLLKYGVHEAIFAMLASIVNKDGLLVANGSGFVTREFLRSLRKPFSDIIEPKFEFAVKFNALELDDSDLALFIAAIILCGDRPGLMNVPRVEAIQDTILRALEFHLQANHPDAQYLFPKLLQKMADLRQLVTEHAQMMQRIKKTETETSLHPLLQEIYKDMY
Chain of Peroxisome proliferator-activated receptor gamma (Homo sapiens) (P37231 whole entry, looked up): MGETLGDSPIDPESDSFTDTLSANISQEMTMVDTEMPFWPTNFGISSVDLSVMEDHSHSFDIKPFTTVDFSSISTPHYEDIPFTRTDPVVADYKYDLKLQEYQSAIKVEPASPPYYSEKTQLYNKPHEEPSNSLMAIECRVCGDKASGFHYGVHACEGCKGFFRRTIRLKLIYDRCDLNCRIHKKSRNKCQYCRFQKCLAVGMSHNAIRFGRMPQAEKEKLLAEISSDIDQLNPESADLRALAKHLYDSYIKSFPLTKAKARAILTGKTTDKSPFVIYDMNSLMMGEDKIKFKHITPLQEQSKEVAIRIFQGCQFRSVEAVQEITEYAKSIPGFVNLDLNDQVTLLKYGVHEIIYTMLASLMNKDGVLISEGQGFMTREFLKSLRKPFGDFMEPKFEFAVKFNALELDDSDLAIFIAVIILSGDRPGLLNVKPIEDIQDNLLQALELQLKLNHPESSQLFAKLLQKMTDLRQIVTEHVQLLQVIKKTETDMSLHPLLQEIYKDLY
Chain of Bile acid receptor (Homo sapiens) (Q96RI1 whole entry, looked up): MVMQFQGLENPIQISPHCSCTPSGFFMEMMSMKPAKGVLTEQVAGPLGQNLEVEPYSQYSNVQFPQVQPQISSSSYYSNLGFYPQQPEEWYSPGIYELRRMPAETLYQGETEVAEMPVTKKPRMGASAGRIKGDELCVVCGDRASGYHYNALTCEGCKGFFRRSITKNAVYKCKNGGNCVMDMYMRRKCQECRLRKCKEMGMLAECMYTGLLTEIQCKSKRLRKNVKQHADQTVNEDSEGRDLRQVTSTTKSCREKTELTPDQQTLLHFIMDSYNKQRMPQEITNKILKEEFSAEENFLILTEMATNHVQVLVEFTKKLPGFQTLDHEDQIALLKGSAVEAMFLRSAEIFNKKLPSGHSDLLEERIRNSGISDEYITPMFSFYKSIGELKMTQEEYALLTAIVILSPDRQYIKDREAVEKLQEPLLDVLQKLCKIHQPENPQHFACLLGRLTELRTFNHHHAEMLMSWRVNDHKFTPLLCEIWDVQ
Chain of Vitamin D3 receptor (Homo sapiens) (P11473 whole entry, looked up): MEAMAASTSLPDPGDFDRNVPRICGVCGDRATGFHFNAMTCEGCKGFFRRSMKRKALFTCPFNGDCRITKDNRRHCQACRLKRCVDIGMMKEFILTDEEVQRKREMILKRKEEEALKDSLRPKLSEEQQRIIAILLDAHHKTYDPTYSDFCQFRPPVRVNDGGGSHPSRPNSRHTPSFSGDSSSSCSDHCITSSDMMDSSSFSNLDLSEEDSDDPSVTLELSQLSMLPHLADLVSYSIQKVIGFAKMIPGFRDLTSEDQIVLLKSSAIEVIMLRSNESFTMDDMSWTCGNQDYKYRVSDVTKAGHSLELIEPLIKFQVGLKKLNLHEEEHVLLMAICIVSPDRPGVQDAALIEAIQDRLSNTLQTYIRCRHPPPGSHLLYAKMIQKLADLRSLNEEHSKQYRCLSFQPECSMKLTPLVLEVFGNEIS

As for `CC(C)C(=O)c1ccccc1`, the Potency entry in assay [1], in assay [2], in assay [3], in assay [5] and in assay [7] was “inactive” throughout. In addition, the compound was classed as inactive in assay [4], in assay [6], in assay [8], in [9], in [10] and in assay [11]. In addition, the outcome in assay [12], in assay [13] and in [14] was inactive.
For `Nc1ccnc(=O)[nH]1`, the Potency result in assay [1], in assay [2], in assay [3], in assay [5], in assay [7] and in assay [15] was “inactive” each time. For the same compound, the outcome in [4], in assay [6], in assay [8], in assay [9], in assay [10] and in assay [11] was inactive. The result in assay [12], in assay [13], in assay [16] and in assay [17] was inactive.
Take `O=P(O)(O)OCC(O)CO` (configuration not stated): the Potency entry in [1], in assay [2], in assay [3], in assay [5] and in assay [7] was “inactive” throughout. Besides, the compound was called inactive in [4], in assay [6], in assay [8], in assay [9], in [11] and in assay [12]. Besides, the call in assay [13], in assay [14], in [18], in assay [19] and in [16] was inactive.
Turning to `COc1ccc(/C=N/NC(=O)c2ccncc2)cc1OC`, the Potency entry in assay [1], in assay [3], in assay [5], in assay [7] and in assay [15] was “inactive” in each case. Also, in assay [2], the Potency was 2660 nM (active). The call in assay [4], in assay [6], in assay [8], in [9], in assay [11] and in assay [12] was inactive. For the same compound, the outcome in assay [13], in assay [14] and in [16] was inactive.
As for `CC(C)SCc1ccco1`, the Potency result in assay [1], in [2], in assay [3], in [5] and in assay [7] was “inactive” in each case. Moreover, the compound was called inactive in assay [4], in assay [6], in assay [8], in [9], in assay [10] and in [11]. Besides, the call in [12], in assay [13] and in [14] was inactive.
Regarding `NS(=O)(=O)c1ccccc1OC(F)(F)F`, the Potency result in assay [1], in assay [2], in [3] and in assay [5] was “inactive” throughout. Besides, the compound was classed as inactive in assay [4], in assay [6], in assay [8], in assay [9], in [10] and in [11]. Further, the call in assay [12], in [13], in assay [18], in [19], in assay [16] and in [17] was inactive. Besides, the call in assay [20] was inactive.
In the case of `C1=CCC(c2ccccc2)CC1` (configuration not stated), the Potency result in assay [1], in [2], in [3], in assay [5] and in assay [15] was “inactive” each time. The compound was classed as inactive in [4], in [6], in [8], in [9], in [10] and in [11]. The compound was called inactive in assay [12], in assay [13], in assay [14], in [16], in assay [17] and in [20].
For `C[C@H]1O[C@H](O[C@H]2[C@H](O)[C@@H](O)[C@@H](O[C@H]3[C@H](O)[C@@H](O)[C@H](O)O[C@@H]3CO)O[C@@H]2CO)[C@H](O)[C@@H](O)[C@@H]1N[C@H]1C=C(CO)[C@@H](O)[C@H](O)[C@H]1O`, the Potency entry in assay [1], in assay [2], in assay [3], in assay [5], in assay [7] and in [15] was “inactive” throughout. The call in assay [4], in [6], in [10], in assay [11], in assay [12] and in assay [13] was inactive. Moreover, the compound was classed as inactive in [14], in assay [16], in assay [17] and in assay [20].
In the case of `Cc1oc(=O)oc1CN1CCN(c2cc3c(cc2F)c(=O)c(C(=O)O)c2n3C(C)S2)CC1` (configuration not stated), the Potency entry in assay [1], in assay [2], in assay [3], in assay [5] and in [15] was “inactive” in each case. Moreover, the result in [4], in assay [6], in [8], in assay [9], in assay [10] and in assay [11] was inactive. The compound was called inactive in assay [12], in assay [13], in assay [14], in [16], in assay [17] and in [20].
